Screening results from PubChem.
USP8 inh = inhibitors of human USP8 deubiquitinase. inhibition, % at 20 µM. purified USP8, Ub-rhodamine cleavage fluorescence, 30 min. AID 1645853, 2021. Ubiquitin carboxyl-terminal hydrolase 8 (Homo sapiens), P40818. 47,000 tested, 4.2% active
UCHL1 inh = inhibitors of human UCHL1 deubiquitinase; Ubiquitin carboxyl-terminal hydrolase isozyme L1 (Homo sapiens), P09936; purified UCHL1, Ub-rhodamine cleavage fluorescence; inhibition, % at 20 µM; 47,000 tested, 0.2% active; AID 1645859, 2021
USP7 block = inhibitors of human USP7 deubiquitinase. purified USP7, Ub-rhodamine cleavage fluorescence. inhibition, % at 20 µM. 47,000 tested, 0.3% active. AID 1645854, 2021
USP10 inh = inhibitors of human USP10 deubiquitinase. inhibition, % at 20 µM. purified USP10, Ub-rhodamine fluorescence, 60 min. Ubiquitin carboxyl-terminal hydrolase 10 (Homo sapiens), Q14694. 47,000 tested, 1.1% active
Starred values were filed as active, the others as inactive; . = not tested or not shown. A selection: hits, their analogues and other compounds. The true share with any hit is near 4.6%. No stated cut-off is given here; in the data, active means inhibition above about 30%; inactive means the rest.

SMILES	USP8 inh	UCHL1 inh	USP7 block	USP10 inh
CCc1ccc(NC(=O)CSc2ccc(N3CCC(C(=O)NC4CC4)CC3)nn2)cc1	81*	5	10	10
COc1cc(NC(=O)c2cccs2)c(OC)cc1NC(=O)CCC(=O)N1CCCC1	6	1	4	1
COc1ccc(/C(C#N)=C\c2ccc3c(c2)OCO3)cc1	30*	7	11	7
Cn1c(=O)c2ccc(C3CCN(C(=O)CCc4ccccc4)C3)nc2n(C)c1=O (configuration not stated)	1	-1	0	0
CN1[C@@H](CCC(=O)N2CCOCC2)CNC(=O)[C@@H]2[C@H]1CCN2Cc1ccc(F)cc1	43*	10	-24	0
COc1ccc(O)c(C(=O)c2cc(C#N)c(=O)n(-c3cccc(C(F)(F)F)c3)c2)c1	65*	-159	-150	-3
C[C@]12CCC(=O)[C@@]1(C)CC[C@]2(O)C#Cc1ccccc1	0	0	-9	0
Cc1cccn2cc(CCNC(=O)c3ccc([N+](=O)[O-])cc3)nc12	-147	1	2	2
O=C(c1cc2c(s1)CN(C1CCCC1)C2)N1CCCN(c2ncccn2)CC1	84*	0	-8	-9
O=C(Cn1c(=O)n(CCC(=O)N2CC=C(c3ccccc3)CC2)c(=O)c2ccccc21)NCc1ccco1	51*	11	1	4
COc1ccccc1CNC(=O)CCCCn1c(=O)c2ccccc2n(Cc2ccc(C)cc2)c1=O	29	0	9	35*
CCc1cccc(N2C(=O)c3ccccc3C2C(=O)NCc2ccccc2OC)c1 (configuration not stated)	32*	-3	1	19
COc1cc(OC)cc(-c2nnc3sc(-c4ccco4)nn23)c1	19	1	3	0
COCC1CN(C(=O)c2ccncn2)Cc2cn(CC3CC3)nc21 (configuration not stated)	-18	-5	-6	-5
O=C(COC(=O)c1n[nH]c2ccccc12)Nc1ccc2c(c1)CCC2	30*	1	12	11
N=C1C(c2nc3ccccc3s2)=C(O)CN1Cc1cccc(F)c1	0	-6	0	-6
CCn1c(SCC(=O)Nc2ccc(C)c(Cl)c2)nnc1-c1ccc2c(c1)OCCO2	31*	5	4	18
Cc1cc2n(n1)CC(C)(C(=O)NCc1ccccc1)N(c1ccc3c(c1)OCCO3)C2=O (configuration not stated)	0	-3	-6	-2
O=C1CC(c2nc3ccccc3n2CCOc2ccc(Cl)cc2)CN1c1ccccc1 (configuration not stated)	87*	7	11	9
O=C(CSc1ccc2nnc(-c3ccncc3)n2n1)Nc1cccc(C(F)(F)F)c1	90*	-9	-15	-3
O=C(Cc1ccccc1F)Nc1nc(-c2ccco2)c(-c2ccco2)s1	74*	-59	-91	-12
Cn1c(C2CCN(C(=O)c3ccc4ccccc4n3)C2)nc2ccncc21 (configuration not stated)	-18	0	-2	1
Cc1ccc(-c2nc3c(s2)CN(C(=O)COc2ccc(Cl)cc2)CC3)cc1	18	6	4	5
CC1CCc2sc(NC(=O)c3ccccc3Oc3ccccc3)c(C(N)=O)c2C1 (configuration not stated)	-1	1	.	3
CN1CCN(Cc2cccnc2)C(=O)C12CCN(Cc1ccc[nH]1)CC2	40*	0	-139	-8
SMILES	USP8 inh	UCHL1 inh	USP7 block	USP10 inh
O=C(Cn1c(=O)[nH]c2c(-c3ccc(F)cc3)c[nH]c2c1=O)NCc1ccc(F)cc1	32*	1	13	12
Cc1ccc2c(c1)C(=O)c1c(O)cccc1C2=O	-17	-4	-1	-3
COc1ccc(-c2c(C)noc2NC(C)=O)cc1S(=O)(=O)N1CCCCC1	19	1	2	0
COc1cccc(NC(=O)C2C3C=CC4(O3)C2C(=O)N(CCc2ccc(Cl)cc2)C4C(=O)NC2CCCCC2)c1 (configuration not stated)	50*	2	7	35*
O=C(Nc1nccn1Cc1ccccc1)c1cc(-c2cccc(Cl)c2)on1	80*	4	2	5
COc1ccc(CNC(=O)NCc2nnnn2-c2ccc(C)cc2)cc1OC	-1	0	0	2
Cc1ccc(NC(=O)C2CCN(C(=O)c3cc(-c4ccncc4)n[nH]3)CC2)c(C)c1	11	0	4	-3
N#Cc1c(-c2cccnc2)c2c([nH]c1=O)-c1ccccc1CC2	-23	-8	-6	-7
COc1ccc(S(=O)(=O)N2CCOC(c3cnc(C)cn3)C2)cc1 (configuration not stated)	0	1	4	2
O=S(=O)(Cc1ccc(F)cc1)c1c[nH]c2ccccc12	68*	4	1	2
Cc1nn(-c2ccccc2)c2[nH]c(=O)c(CNCCN3CCOCC3)cc12	22	2	6	2
Cc1nn(-c2ccc(Cl)cc2)c2[nH]c(=O)c(CNc3ccc4c(c3)OCCO4)cc12	80*	11	30	18
Cc1cc(NC(=O)CN2C(=O)C(=O)c3ccccc32)ccc1-n1ncnn1	32*	-2	-8	1
O=C(Cc1ccc(Cl)cc1)Nc1cc(-c2ccccc2)nn1C1CCS(=O)(=O)C1 (configuration not stated)	-175	-44	-39	-3
CC(=O)c1ccc(NC2=NS(=O)(=O)C(c3ccc(F)cc3)=C2C)cc1	-12	-1	0	2
COc1ccc(NS(=O)(=O)c2cccc(NC(=O)CCOc3ccccc3OC)c2)cc1	7	3	3	6
O=C(Cn1cc(C(=O)C(F)(F)F)c2cc(Br)ccc21)N1CCc2ccccc21	2	-2	5	36*
CCCN(CC(=O)Nc1ccccc1C)CC(=O)Nc1cccc2ccccc12	13	6	3	6
O=C(Nc1nccs1)C1c2ccccc2C(=O)N(C2CCCC2)C12CCCCC2 (configuration not stated)	7	-3	5	3
COc1cc(C2NC(=O)NC(C)=C2C(=O)OC2CCCC2)cc(OC)c1OC (configuration not stated)	7	-1	0	2
CCOC(=O)C1CCCN(C(=O)C(=O)c2cn(CC(=O)N3CCCCC3)c3ccccc23)C1 (configuration not stated)	80*	5	2	-4
CCOc1cccc(C2c3c(oc4ccc(C)cc4c3=O)C(=O)N2CCN2CCOCC2)c1 (configuration not stated)	40*	4	3	-1
c1ccc(-c2cc(-c3csc(-c4ccc5c(c4)OCCO5)n3)on2)cc1	-23	2	10	2
COc1cc2c(=O)n(CC3CCCO3)c(=O)n(CC(=O)c3ccc4c(c3)OCO4)c2cc1OC (configuration not stated)	47*	-3	-5	33*
COC(=O)c1ccc(N2CCN(C(C)=O)CC2)c(NC(=O)COc2ccc([N+](=O)[O-])cc2)c1	80*	5	12	43*
Cc1ccccc1-c1nnc2sc(COc3ccc(Cl)cc3)nn12	31*	5	8	26
O=C(CSc1ccc2nnc(-c3cccc(F)c3)n2n1)N1CCCc2ccccc21	38*	3	21	11
CCOc1ccc(-c2nc(SCC(=O)Nc3cccc(C)c3)n3[nH]c(=O)cc3n2)cc1	42*	14	-141	53*
CC(C)(C)C(=O)Nc1ccc(C(=O)Nc2cccc(-c3nnc(-c4ccccc4)o3)c2)cc1	4	1	7	38*
